From publication PMC7819943, “Rice protein-binding microarrays: a tool to detect cis-acting elements near promoter regions in rice”
In all, about 39,000 sequences were measured (“fluorescence intensity (a.u.)”: median about 4,300, highest 2% from about 39,000 on). The sample holds the highest values, similar sequences and a random draw of the others, so the mix is not that of the screen.

Target: T1, OsSMF1 (Oryza sativa, UniProt Q6ZLB0 1-436)
T1 sequence: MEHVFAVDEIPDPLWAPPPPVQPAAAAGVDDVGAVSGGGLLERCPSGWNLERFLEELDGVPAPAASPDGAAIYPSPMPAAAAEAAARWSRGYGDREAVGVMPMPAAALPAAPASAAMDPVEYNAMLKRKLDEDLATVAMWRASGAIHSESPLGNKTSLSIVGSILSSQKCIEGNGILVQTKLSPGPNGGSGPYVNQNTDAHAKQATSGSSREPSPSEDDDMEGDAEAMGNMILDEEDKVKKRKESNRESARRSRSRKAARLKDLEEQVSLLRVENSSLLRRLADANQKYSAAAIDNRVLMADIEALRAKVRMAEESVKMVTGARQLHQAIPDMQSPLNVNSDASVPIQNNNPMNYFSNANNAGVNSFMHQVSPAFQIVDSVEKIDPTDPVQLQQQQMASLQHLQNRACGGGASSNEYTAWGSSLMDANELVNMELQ
Assay: protein-binding microarray (RPBM); PBS, 2% BSA, 51.3 ng/ul salmon testes DNA, 50 uM zinc acetate, 200 nM TF, 25 C, 1 h; high values mean tight binding
Conditions: protein: recombinant; tags: N-terminal polyhistidine and DsRed monomer fusion (pET32a); chain copies: 2; label: CyDye5-dUTP incorporated in the synthesized complementary strand; 3' TTTTT single-stranded linker to array surface; dsDNA, one strand shown
Summary of the method: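 The binding signal is fluorescence intensity per array feature (arbitrary units). Readings came from an Axon 4000B scanner after a washed, 2% BSA-blocked, double-stranded custom Agilent array had been incubated for 1 h at 25 °C with 200 nM protein and 50 µM zinc acetate. The protein was a Ni–NTA-purified transcription factor fused N-terminally to polyhistidine and DsRed, expressed in E. coli BL21-CodonPlus.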

How did the binding signal turn out when “GTGGTGCTACAGTAAATATTTGCTAATGATAGATTAATTACGGAGTCACCTAGTGCAG” was run?
The binding signal was 7300 fluorescence intensity (a.u.).

“AATCTGCACCGGTTTTGATAGTTAAGGGACTAATTGTATCCGGAGTCACCTAGTGCAG” was tested. Which binding signal did it give?
Its binding signal is 41700 fluorescence intensity (a.u.).

“AAATTCGTTCTACAACTAAACAGGTTGCTTCAGAGTGCAACGGAGTCACCTAGTGCAG” was tested. Which binding signal did it give?
Its binding signal is 30800 fluorescence intensity (a.u.).

With “ACATAATTGTATTATGCAGAACCAAAGCAGGCCACGTGAGCGGAGTCACCTAGTGCAG” as the sequence, how does the binding signal read?
Its binding signal is 5470 fluorescence intensity (a.u.).

With “TGTTCATAAAAGTAAATGTGCGTGCGTGATTGTATTGTATCGGAGTCACCTAGTGCAG” as the sequence, how does the binding signal read?
Its binding signal is 12500 fluorescence intensity (a.u.).

“AAATAGCCAAGCCATATCATCTCATCCATATCATAATCGGCGGAGTCACCTAGTGCAG” was tested. Which binding signal did it give?
Its binding signal is 3200 fluorescence intensity (a.u.).

Which binding signal does the source give for “TAGATCAATGATGTTGCATGCAACTCACGCGACACATGGTCGGAGTCACCTAGTGCAG” here?
Its binding signal is 40000 fluorescence intensity (a.u.).

For “TCACCAATCACCTGCCCTCACACCAACACGCCACGCGAACCGGAGTCACCTAGTGCAG”, which binding signal is on record?
The binding signal was 3750 fluorescence intensity (a.u.).

With “CTTTTGGCAAAATCCGTGATGCAGCATCGATCCCTGTCAACGGAGTCACCTAGTGCAG” as the sequence, how does the binding signal read?
The binding signal was 39800 fluorescence intensity (a.u.).

How did the binding signal turn out when “ATGATAACTTTTATGGTTTTGGCCGTCTGGGGATCGGAATCGGAGTCACCTAGTGCAG” was run?
Its binding signal is 65500 fluorescence intensity (a.u.).

With “TCTCCCAGGCCACCATCGGCGTCCACATCCCGCCGTCCGCCGGAGTCACCTAGTGCAG” as the sequence, how does the binding signal read?
The binding signal was 3510 fluorescence intensity (a.u.).

How did the binding signal turn out when “GTTGTTGTTCTTGGATGTGAATGTGAATAATGTGATGTTTCGGAGTCACCTAGTGCAG” was run?
Its binding signal is 3350 fluorescence intensity (a.u.).

With “CTTGTTTCACCTGTCATACACACGTTACGTCTTAGAGTCCCGGAGTCACCTAGTGCAG” as the sequence, how does the binding signal read?
The binding signal was 5140 fluorescence intensity (a.u.).

Which binding signal does the source give for “ATCAAAGAGGATTCTGTATTGTATTGGCAACAACCGAAAACGGAGTCACCTAGTGCAG” here?
The binding signal was 13800 fluorescence intensity (a.u.).

How did the binding signal turn out when “CTCTCCTCTCCTCTTGGTGATGACTGATCGATGACCACCACGGAGTCACCTAGTGCAG” was run?
The binding signal was 4680 fluorescence intensity (a.u.).

How did the binding signal turn out when “AAGTAAATGTAGATAAGGCCGTGTAATAAAGGTTGCTAGTCGGAGTCACCTAGTGCAG” was run?
Its binding signal is 56800 fluorescence intensity (a.u.).

For “TTTTCATAAATGCTCCTTTGAAACAAATGATTTTACCCTACGGAGTCACCTAGTGCAG”, which binding signal is on record?
Its binding signal is 43000 fluorescence intensity (a.u.).

“GGTTGAGTGACGCGCTATTTCTGGTATTGCGTATGAAGGGCGGAGTCACCTAGTGCAG” was tested. Which binding signal did it give?
The binding signal was 3520 fluorescence intensity (a.u.).

With “ACCTGTATTTGTCATTATTTAGTGGACTCTGCTTAGTTCTCGGAGTCACCTAGTGCAG” as the sequence, how does the binding signal read?
Its binding signal is 3390 fluorescence intensity (a.u.).

Which binding signal does the source give for “TGGTACATGGTGTGCCCTACCGAGCTTAGTCAACCACTTTCGGAGTCACCTAGTGCAG” here?
The binding signal was 3230 fluorescence intensity (a.u.).

How did the binding signal turn out when “AAAGGAAAGGCGCGTCACGGCGTCAGACGAGACGACGACGCGGAGTCACCTAGTGCAG” was run?
The binding signal was 3340 fluorescence intensity (a.u.).

How did the binding signal turn out when “AATAATGGGCTGAAAATATGTGACGCGAGGCGAGGGTCCCCGGAGTCACCTAGTGCAG” was run?
The binding signal was 3260 fluorescence intensity (a.u.).

Which binding signal does the source give for “ATGCCATTGATTCAATAGTGAATCATCGTTCTTTCTGGATCGGAGTCACCTAGTGCAG” here?
The binding signal was 3550 fluorescence intensity (a.u.).

How did the binding signal turn out when “AAGATAAATGGTTAAACCTTATATGTGAAACCAGAGAAAACGGAGTCACCTAGTGCAG” was run?
Its binding signal is 21100 fluorescence intensity (a.u.).

For “CGTGATCAATTCGCCTCATGCTGGCGTGACGCGGACCGAGCGGAGTCACCTAGTGCAG”, which binding signal is on record?
The binding signal was 6720 fluorescence intensity (a.u.).

With “TTTATCTAATTAAAATATATTTATAGCTGACTAATAGTCTCGGAGTCACCTAGTGCAG” as the sequence, how does the binding signal read?
Its binding signal is 3480 fluorescence intensity (a.u.).

How did the binding signal turn out when “TGTCACGAAAATCTTAATATTCATTTGGAGAAAAGAACGGCGGAGTCACCTAGTGCAG” was run?
The binding signal was 49000 fluorescence intensity (a.u.).

With “GCCTTTCTCTCCACCGCGATTTCTATATATAAAACGCCCCCGGAGTCACCTAGTGCAG” as the sequence, how does the binding signal read?
The binding signal was 9620 fluorescence intensity (a.u.).

For “TGATGGCCGGTGATCAGTGGCATGTGCATGTTATATTATTCGGAGTCACCTAGTGCAG”, which binding signal is on record?
Its binding signal is 3260 fluorescence intensity (a.u.).

With “TACTACTTCCGATCAGAGCCATACCAATGCCACGACACGACGGAGTCACCTAGTGCAG” as the sequence, how does the binding signal read?
Its binding signal is 4090 fluorescence intensity (a.u.).

With “CCGGATCTTCAGCAGAGTCGTGTCACCTGTTTTGATCGTTCGGAGTCACCTAGTGCAG” as the sequence, how does the binding signal read?
Its binding signal is 3890 fluorescence intensity (a.u.).

How did the binding signal turn out when “CAAACTTCTAACCTTTTCATCACATCAAAACTTTTCTATACGGAGTCACCTAGTGCAG” was run?
Its binding signal is 63600 fluorescence intensity (a.u.).

With “CTATAATTTAAACATGTAAAGTTTACGTGTATATAAATTTCGGAGTCACCTAGTGCAG” as the sequence, how does the binding signal read?
Its binding signal is 3160 fluorescence intensity (a.u.).

“GGCCCACGTGGGTCCCACACTGACTCAGCTGCCACGTGGGCGGAGTCACCTAGTGCAG” was tested. Which binding signal did it give?
Its binding signal is 38600 fluorescence intensity (a.u.).

“ACGTACGTGTGCGTATCCGACAAGTCCCACGACGTGGCAACGGAGTCACCTAGTGCAG” was tested. Which binding signal did it give?
The binding signal was 4960 fluorescence intensity (a.u.).

Which binding signal does the source give for “AGATCAGCAAGCGAACTGAATTTAATCAAATGTACTAGTACGGAGTCACCTAGTGCAG” here?
The binding signal was 23000 fluorescence intensity (a.u.).

For “AGAGGGGCAGAGAGAGAGAGTGAGTGAGAAAGAGATCAAGCGGAGTCACCTAGTGCAG”, which binding signal is on record?
The binding signal was 56600 fluorescence intensity (a.u.).

“AACCGGGACTAAAGATCGTACCTTTAGTTACGATCTTTAGCGGAGTCACCTAGTGCAG” was tested. Which binding signal did it give?
The binding signal was 28500 fluorescence intensity (a.u.).

Which binding signal does the source give for “AATGACAGGACAACGAGGACACCGTGGATATTAAAGACCCCGGAGTCACCTAGTGCAG” here?
Its binding signal is 4140 fluorescence intensity (a.u.).

With “ATCGTCGCGGGGCCGCCGACGGCGCGCGGTGTGGCCGACGCGGAGTCACCTAGTGCAG” as the sequence, how does the binding signal read?
The binding signal was 6480 fluorescence intensity (a.u.).

“CCGCTCCGCCTACTCTGGCCACGCGCTGACGCCGCGTCCCCGGAGTCACCTAGTGCAG” was tested. Which binding signal did it give?
Its binding signal is 7060 fluorescence intensity (a.u.).

With “GCAAGCAAAGAAAGTTGTCATCATCCCAATCCTCCTCCGCCGGAGTCACCTAGTGCAG” as the sequence, how does the binding signal read?
Its binding signal is 4050 fluorescence intensity (a.u.).

“AATCAATCCATTAATATTTAACATGATCAGGCATTAGTCGCGGAGTCACCTAGTGCAG” was tested. Which binding signal did it give?
The binding signal was 3580 fluorescence intensity (a.u.).

For “ACTATCAAGTTCGGATTAACCGAACCAATACAACCACTCACGGAGTCACCTAGTGCAG”, which binding signal is on record?
Its binding signal is 21900 fluorescence intensity (a.u.).

With “CGTGACGCGCAGCTCCCTGCAGCCGACCTGGCCACCCACACGGAGTCACCTAGTGCAG” as the sequence, how does the binding signal read?
Its binding signal is 3500 fluorescence intensity (a.u.).

For “CGCCATGGGCGAGGCGGTGAAGGGGCCAGTGGTGGTGACGCGGAGTCACCTAGTGCAG”, which binding signal is on record?
The binding signal was 4250 fluorescence intensity (a.u.).

For “CCGCTCGTCGATTAGCCGGCCACGCCTCCCGCTCGTGAAGCGGAGTCACCTAGTGCAG”, which binding signal is on record?
Its binding signal is 3680 fluorescence intensity (a.u.).

For “TATGAGTATCCTATATACATATATATACATATATATATACCGGAGTCACCTAGTGCAG”, which binding signal is on record?
Its binding signal is 27300 fluorescence intensity (a.u.).

With “GCCACCCTCAGCCACTGGCCATCCGTGGGCCCCACCATCCCGGAGTCACCTAGTGCAG” as the sequence, how does the binding signal read?
The binding signal was 22500 fluorescence intensity (a.u.).

Which binding signal does the source give for “ACATCCACAACCATCTCCACCTCACCTCGTCCATCGTCTCCGGAGTCACCTAGTGCAG” here?
Its binding signal is 6010 fluorescence intensity (a.u.).

With “GGCGCTGATGTCATGCTGACGTCAGTGCCTGATTTTGCTCCGGAGTCACCTAGTGCAG” as the sequence, how does the binding signal read?
Its binding signal is 56100 fluorescence intensity (a.u.).

Which binding signal does the source give for “ATGCCACATAAACCCTACGTCAATGCCACGTGGGACAAAGCGGAGTCACCTAGTGCAG” here?
Its binding signal is 22600 fluorescence intensity (a.u.).

For “CTTCAGGGTCTAGTCTTTTCAAACCATCGGAGTTATCGTCCGGAGTCACCTAGTGCAG”, which binding signal is on record?
Its binding signal is 3530 fluorescence intensity (a.u.).

For “GAAGGAGAGGAGGAGAGGAGAGGAGAGAGGGAGGCAGCAGCGGAGTCACCTAGTGCAG”, which binding signal is on record?
Its binding signal is 3280 fluorescence intensity (a.u.).
